The results in this text go back to PubChem BioAssay (EPA / NIEHS).

A short description of assay [1]: ATG_E_Box_CIS: Attagene CIS-FACTORIAL HepG2 Assay for human Enhancer Box (E-box) (AID 2282936). The settings on record: HepG2 E-box cis-reporter transcription, actives raise or lower the signal. The gist of the method: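 Multiplexed CIS reporter system in transiently transfected HepG2 cells measures native transcription factor activity. Reporter RNA after 24 h exposure is profiled by RT-PCR-capillary electrophoresis.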

Assay [2] is described as follows: ATG_EGR_CIS: Attagene CIS-FACTORIAL HepG2 Assay for human Early Growth Response 1 (EGR1) (AID 2282938). The following applies: HepG2 Attagene CIS-FACTORIAL EGR reporter mRNA; actives raise or lower the signal. The gist of the method:
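Transient transfection of human HepG2 with multiple cis-regulated reporter units, chemical exposure 24 h, total RNA isolated. Reverse transcription, PCR, fluorescent labelling and capillary electrophoresis quantify reporter transcripts; activity fitted bidirectionally against DMSO.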

Assay [3] in a line: ATG_M_19_CIS: Attagene CIS-FACTORIAL HepG2 Assay for M19 Transcription Factor (Internal Marker) (AID 2282939). The following applies: HepG2 Attagene CIS-FACTORIAL M19 internal marker reporter; actives raise or lower the signal. The gist of the method: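 Signals come from fluorescence of labelled reporter-specific PCR fragments resolved by capillary electrophoresis, following 24 h treatment of HepG2 cells transfected with cis-promoter reporter units; activity was fitted in both directions relative to DMSO.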

Assay [4] can be described thus: ATG_ERE_CIS: Attagene CIS-FACTORIAL HepG2 Assay for Estrogen Response Element (ERE) (AID 2282940). The following applies: HepG2 ERE cis-reporter, Attagene RNA transcript; actives raise or lower the signal. The gist of the method:
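Fluorescence of capillary-separated, FAM-labelled reporter cDNA fragments indicates reporter mRNA levels in HepG2 cells exposed to chemicals for 24 h. Transient transfection with cis-regulated units; data fitted in both directions against DMSO.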

A short description of assay [5]: ATG_Ets_CIS: Attagene CIS-FACTORIAL HepG2 Assay for human Erythroblast Transformation Specific (ETS) (AID 2282941). The settings on record: HepG2 ETS cis-reporter transcription, actives raise or lower the signal. The gist of the method: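 Steps: transfect HepG2 with multiple reporter units; treat compound 24 h; isolate RNA, DNase-treat, reverse-transcribe; PCR-amplify, label with 6-FAM, digest with HpaI; separate by capillary electrophoresis. Activity fitted both directions versus DMSO.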

For assay [6], the target named is Hepatocyte nuclear factor 3-beta (Homo sapiens) (UniProt Q9Y261). The experiment in a line: ATG_FoxA2_CIS: Attagene CIS-FACTORIAL HepG2 Assay for human Forkhead box A2 (FOXA2) (AID 2282942). The settings on record: HepG2 cis-reporter transcription factor activity, 24 h; actives raise or lower the signal. The method in brief:
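Transient MRTU transfection of HepG2 liver cells; 24 h treatment; total RNA → oligo(dT) RT → PCR → FAM primer extension → HpaI cut → CE. Bidirectional fit vs DMSO.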

Assay [7] is described as follows: ATG_FoxO_CIS: Attagene CIS-FACTORIAL HepG2 Assay for human Forkhead box O (FoxO) (AID 2282943). The following applies: HepG2 Attagene cis-reporter, FoxO element, mRNA; actives raise or lower the signal. The method in brief: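 Values reflect reporter mRNA induction or loss in HepG2 cells 24 h post-dosing, fitted bidirectionally with DMSO as negative control and baseline. Detection used RT-PCR and fluorescence capillary electrophoresis.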

A short description of assay [8]: ATG_GATA_CIS: Attagene CIS-FACTORIAL HepG2 Assay for human GATA Binding Protein (AID 2282944). The settings on record: HepG2 GATA cis-element reporter, Attagene multiplex mRNA; actives raise or lower the signal. The gist of the method: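 After transfecting HepG2 cells with multiple cis-regulated reporter units, chemicals are dosed for 24 h; isolated RNA undergoes RT-PCR and fluorescent labeling before capillary electrophoresis, with activity expressed against DMSO.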

A short description of assay [9]: ATG_GLI_CIS: Attagene CIS-FACTORIAL HepG2 Assay for human Zinc Finger Protein GLI1 (AID 2282945). The settings on record: HepG2, Attagene cis-factorial reporter mRNA, GLI element; actives raise or lower the signal. The gist of the method:
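HepG2 cells transiently transfected with cis-promoter multiplexed reporter units report endogenous transcription factor activity. After 24 h chemical exposure, reporter mRNA was quantified by RT-PCR, 6-FAM labelling, HpaI digestion and capillary electrophoresis, with bidirectional fitting against DMSO.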

Assay [10] can be described thus: ATG_ISRE_CIS: Attagene CIS-FACTORIAL HepG2 Assay for human Interferon Regulatory Factor 1 (IRF1) binding to an Interferon-Stimulated Response Element (ISRE) (AID 2282948). The following applies: HepG2 ISRE cis-reporter (Attagene), mRNA transcription readout; actives raise or lower the signal. The method in brief: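 Transfected HepG2 (multiple reporter transcription units, cis elements) dosed 24 h. RNA → oligo(dT) RT → PCR → 6-FAM primer extension → HpaI → CE. DMSO = negative control/baseline.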

The nature of assay [11]: ATG_M_06_CIS: Attagene CIS-FACTORIAL HepG2 Assay for M06 Transcription Factor (Internal Marker) (AID 2282950). The settings on record: HepG2 Attagene CIS-FACTORIAL M06 internal marker reporter; actives raise or lower the signal. The gist of the method:
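HepG2 liver cells, 24 h exposure. Reporter transcripts from transfected cis-element constructs quantified by RT-PCR/capillary electrophoresis fluorescence. Bidirectional curve fit against DMSO.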

Assay [12] addresses Heat shock factor protein 1 (Homo sapiens) (UniProt Q00613). Briefly: ATG_HSE_CIS: Attagene CIS-FACTORIAL HepG2 Assay for human Heat Shock Transcription Factor 1 (HSE) (AID 2282953). The following applies: HepG2 HSE cis-reporter, Attagene RNA transcription; actives raise or lower the signal. The gist of the method: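 Endogenous transcription factor activity captured via cis-promoter reporter units transfected into HepG2; treatment lasted 24 h. Fluorescence intensity of reporter fragments analysed with bidirectional curve fitting, DMSO baseline.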

A short description of assay [13]: ATG_MRE_CIS: Attagene CIS-FACTORIAL HepG2 Assay for human Metal Responsive Element (MRE) (AID 2282954). The settings on record: HepG2 MRE cis-reporter transcription, Attagene multiplex; actives raise or lower the signal. The gist of the method:
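Step one: transfect HepG2 with cis-regulated reporter units. Step two: dose 24 h. Step three: isolate RNA, RT-PCR, 6-FAM label, HpaI digest, capillary electrophoresis. Fit bidirectionally to DMSO.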

Assay [14] is described as follows: ATG_PBREM_CIS: Attagene CIS-FACTORIAL HepG2 Assay for human Phenobarbital-responsive Enhancer Module (PBREM) (AID 2282955). The following applies: HepG2 PBREM cis-reporter, Attagene multiplexed transcription; actives raise or lower the signal. The gist of the method:
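Endogenous transcription factors in human liver HepG2 cells drive a PBREM cis-element reporter, whose transcript level after 24 h treatment is quantified by RT-PCR with capillary electrophoresis; activity fitted in both directions against DMSO.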

Assay [15] deals with Bile acid receptor (Homo sapiens) (UniProt Q96RI1). The experiment in a line: ATG_IR1_CIS: Attagene CIS-FACTORIAL HepG2 Assay for human Nuclear Receptor Subfamily 1 Group H Member 4 (NR1H4), IR1 submotif (AID 2282946). The settings on record: IR1 reporter transcription, actives raise or lower the signal. The gist of the method: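 Transient MRTU transfection, HepG2; 24 h dosing; RNA → RT-PCR → 6-FAM primer extension → HpaI digest → capillary electrophoresis fluorescence. Gain/loss of signal fitted relative to DMSO.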

Assay [16] can be described thus: ATG_GRE_CIS: Attagene CIS-FACTORIAL HepG2 Assay for human Glucocorticoid Response Elements (GRE) (AID 2282947). The following applies: HepG2 GRE cis-reporter, Attagene multiplex mRNA; actives raise or lower the signal. The method in brief: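 Following 24 h chemical exposure of transiently transfected HepG2 cells, total RNA was reverse-transcribed and reporter cDNA amplified, fluorescently labelled and sized by capillary electrophoresis. Signal gain or loss was fitted relative to DMSO vehicle.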

The nature of assay [17]: ATG_M_32_CIS: Attagene CIS-FACTORIAL HepG2 Assay for M32 Transcription Factor (Internal Marker) (AID 2282949).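 Further: background control marker of the multiplexed CIS panel rather than a real target.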 The following applies: HepG2 Attagene cis-factorial M32 reporter, mRNA; actives raise or lower the signal. The method in brief:
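HepG2 cells transiently transfected with multiplexed cis-regulated reporter units, dosed 24 h. Reporter mRNA quantified by RT-PCR, 6-FAM labelling, HpaI digestion and capillary electrophoresis; bidirectional fit vs DMSO.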

Assay [18] addresses Hypoxia-inducible factor 1-alpha (Homo sapiens) (UniProt Q16665). Briefly: ATG_HIF1a_CIS: Attagene CIS-FACTORIAL HepG2 Assay for human Hypoxia Inducible Factor 1 (HIF1A) (AID 2282951). The following applies: HepG2 Attagene cis-factorial HIF1a reporter transcription; actives raise or lower the signal. The method in brief: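 Transient MRTU transfection of human HepG2 liver cells, 24 h compound treatment, then total RNA isolation, oligo(dT) reverse transcription, PCR amplification, fluorescent labelling and capillary electrophoresis of reporter fragments. Gain or loss relative to DMSO.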

Assay [19] addresses Hepatocyte nuclear factor 6 (Homo sapiens) (UniProt Q9UBC0). The experiment in a line: ATG_HNF6_CIS: Attagene CIS-FACTORIAL HepG2 Assay for human Hepatocyte Nuclear Factor 6 (HNF6) (AID 2282952). The settings on record: HepG2 Attagene cis-factorial HNF6 reporter transcription; actives raise or lower the signal. The gist of the method: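 HepG2 cells transiently transfected with cis-element-driven multiplexed reporter units measuring endogenous transcription factor activity. After 24 h exposure, reporter mRNA quantified by RT-PCR, FAM-labelled fragments and capillary electrophoresis; bidirectional fitting versus DMSO.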

Activity calls are given as the source filed them. How the source made its calls: active means hit-call score of the fitted dose curve at least 0.9, where 1 is the maximum; inactive means score below 0.9.

Hepatocyte nuclear factor 3-beta (Homo sapiens), sequence (Q9Y261 whole entry, looked up): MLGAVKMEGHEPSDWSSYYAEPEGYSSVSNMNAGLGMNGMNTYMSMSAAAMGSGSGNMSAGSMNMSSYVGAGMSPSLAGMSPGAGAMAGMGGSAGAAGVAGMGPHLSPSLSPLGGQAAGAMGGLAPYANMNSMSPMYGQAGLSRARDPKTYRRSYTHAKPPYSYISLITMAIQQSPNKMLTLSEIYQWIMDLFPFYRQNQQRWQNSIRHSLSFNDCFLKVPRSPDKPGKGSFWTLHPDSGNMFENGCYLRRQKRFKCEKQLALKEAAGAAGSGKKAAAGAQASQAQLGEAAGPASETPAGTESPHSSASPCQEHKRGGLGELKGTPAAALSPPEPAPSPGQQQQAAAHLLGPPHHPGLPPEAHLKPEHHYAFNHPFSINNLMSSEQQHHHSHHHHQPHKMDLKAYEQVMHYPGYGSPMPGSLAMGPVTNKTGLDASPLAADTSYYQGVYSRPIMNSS
Hypoxia-inducible factor 1-alpha (Homo sapiens), sequence (Q16665 whole entry, looked up, the tested form may be a part): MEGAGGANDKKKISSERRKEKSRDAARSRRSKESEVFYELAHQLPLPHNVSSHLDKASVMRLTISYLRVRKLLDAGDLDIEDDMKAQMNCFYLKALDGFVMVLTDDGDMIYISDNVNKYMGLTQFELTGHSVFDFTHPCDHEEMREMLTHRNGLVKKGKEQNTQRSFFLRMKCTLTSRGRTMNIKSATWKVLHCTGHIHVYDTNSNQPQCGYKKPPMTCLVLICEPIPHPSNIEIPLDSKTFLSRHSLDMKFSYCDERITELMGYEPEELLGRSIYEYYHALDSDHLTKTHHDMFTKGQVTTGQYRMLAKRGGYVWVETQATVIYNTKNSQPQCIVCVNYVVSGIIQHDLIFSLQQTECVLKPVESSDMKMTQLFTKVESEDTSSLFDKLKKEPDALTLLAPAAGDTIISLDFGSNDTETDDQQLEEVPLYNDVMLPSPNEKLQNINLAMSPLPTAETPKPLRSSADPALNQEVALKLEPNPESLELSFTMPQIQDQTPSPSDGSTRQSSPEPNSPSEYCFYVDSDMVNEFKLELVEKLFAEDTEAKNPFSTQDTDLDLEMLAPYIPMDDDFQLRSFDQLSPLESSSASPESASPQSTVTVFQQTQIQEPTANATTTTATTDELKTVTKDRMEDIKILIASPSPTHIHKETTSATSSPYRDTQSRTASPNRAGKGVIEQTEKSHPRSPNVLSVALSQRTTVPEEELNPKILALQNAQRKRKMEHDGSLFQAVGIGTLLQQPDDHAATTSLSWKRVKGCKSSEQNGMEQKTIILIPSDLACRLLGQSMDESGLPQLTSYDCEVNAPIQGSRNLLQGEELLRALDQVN
Bile acid receptor (Homo sapiens), sequence (Q96RI1 whole entry, looked up): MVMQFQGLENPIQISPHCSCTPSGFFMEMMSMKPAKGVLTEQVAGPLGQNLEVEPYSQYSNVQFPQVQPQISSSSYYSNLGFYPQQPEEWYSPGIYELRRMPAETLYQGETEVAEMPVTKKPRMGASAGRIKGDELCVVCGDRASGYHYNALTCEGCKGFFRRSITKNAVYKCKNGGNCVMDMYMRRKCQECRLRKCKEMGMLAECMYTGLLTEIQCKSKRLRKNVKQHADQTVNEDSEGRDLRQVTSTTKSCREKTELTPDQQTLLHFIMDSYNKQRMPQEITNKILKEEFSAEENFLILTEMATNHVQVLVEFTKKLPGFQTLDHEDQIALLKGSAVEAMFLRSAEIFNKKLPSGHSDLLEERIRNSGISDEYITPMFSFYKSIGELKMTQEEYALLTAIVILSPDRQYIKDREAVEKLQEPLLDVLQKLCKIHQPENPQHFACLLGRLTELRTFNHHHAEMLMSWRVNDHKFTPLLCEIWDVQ
Hepatocyte nuclear factor 6 (Homo sapiens), sequence (Q9UBC0 whole entry, looked up, the tested form may be a part): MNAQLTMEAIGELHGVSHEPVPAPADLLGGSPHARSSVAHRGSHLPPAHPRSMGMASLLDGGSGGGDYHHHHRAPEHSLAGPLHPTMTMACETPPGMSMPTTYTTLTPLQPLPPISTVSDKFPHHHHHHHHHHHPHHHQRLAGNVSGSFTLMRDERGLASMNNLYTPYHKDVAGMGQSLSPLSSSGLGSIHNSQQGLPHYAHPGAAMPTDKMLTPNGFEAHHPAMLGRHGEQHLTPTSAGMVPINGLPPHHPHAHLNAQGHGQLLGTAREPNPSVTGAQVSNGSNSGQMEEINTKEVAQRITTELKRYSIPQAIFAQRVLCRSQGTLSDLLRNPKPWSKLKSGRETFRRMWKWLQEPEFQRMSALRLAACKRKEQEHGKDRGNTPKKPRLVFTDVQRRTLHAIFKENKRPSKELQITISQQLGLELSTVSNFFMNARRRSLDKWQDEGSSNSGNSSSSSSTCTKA
Heat shock factor protein 1 (Homo sapiens), sequence (Q00613 whole entry, looked up, the tested form may be a part): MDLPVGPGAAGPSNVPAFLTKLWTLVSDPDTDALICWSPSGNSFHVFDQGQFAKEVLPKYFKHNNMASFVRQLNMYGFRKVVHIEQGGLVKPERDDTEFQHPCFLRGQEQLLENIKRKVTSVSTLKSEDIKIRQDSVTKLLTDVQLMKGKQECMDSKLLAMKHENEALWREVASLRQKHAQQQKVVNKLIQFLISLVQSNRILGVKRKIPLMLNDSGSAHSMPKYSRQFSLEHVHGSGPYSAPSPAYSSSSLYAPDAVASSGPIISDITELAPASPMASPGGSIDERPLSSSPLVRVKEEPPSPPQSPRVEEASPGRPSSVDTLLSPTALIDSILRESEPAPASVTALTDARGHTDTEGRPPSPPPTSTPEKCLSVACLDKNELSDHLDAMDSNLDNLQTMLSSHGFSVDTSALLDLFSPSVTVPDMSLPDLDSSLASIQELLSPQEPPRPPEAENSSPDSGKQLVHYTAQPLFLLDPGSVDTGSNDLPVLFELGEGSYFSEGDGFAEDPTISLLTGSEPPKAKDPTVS

In general, AC50 refers to the midpoint of the concentration-response curve, whichever way the signal moves. In the case of `O=C(/C=C/C=C/c1ccc2c(c1)OCO2)N1CCCCC1`, the result in [1], in assay [3], in assay [4], in assay [5], in assay [6] and in assay [7] was inactive. Further, the call in [8], in assay [9], in [11] and in assay [14] was inactive. The AC50 was 100 µM (active) in [2], 89.5 µM (active) in [10], 159 µM (active) in assay [12] and 96.1 µM (active) in assay [13].

Turning to `O=C(C(Cl)Cl)N1CCOC12CCCCC2`, the result in assay [1], in [3], in assay [4], in assay [5], in assay [6] and in assay [7] was inactive. In addition, the call in assay [8], in [9], in [16], in [10], in assay [17] and in assay [11] was inactive. The compound was classed as inactive in assay [18], in assay [13] and in [14]. For the same compound, the figures for the AC50 in assay [2] and in [15] were 19.3 µM (active) and 5.74 µM (active), respectively.

On to `COCc1c(C(C)C)nc(C(C)C)c(/C=C/[C@@H](O)C[C@@H](O)CC(=O)O)c1-c1ccc(F)cc1`, for which the outcome in [1], in assay [2], in assay [3], in assay [4], in assay [5] and in [6] was inactive. In addition, the result in assay [7], in [8], in assay [9], in assay [16], in assay [10] and in assay [17] was inactive. In addition, the call in assay [11], in assay [18], in [19] and in assay [12] was inactive. Further, the concentration at half-maximal activity (AC50) in assay [13] is 12.4 µM (active).

As for `CCOC(=O)c1ccc(N(C)C)cc1`, the outcome in assay [1], in assay [2], in assay [3], in assay [4], in [5] and in assay [6] was inactive. Moreover, the call in [7], in assay [8], in [9], in assay [16], in assay [10] and in assay [17] was inactive. Besides, the call in [11], in [18], in assay [19] and in [13] was inactive.

`O=C(O)c1cc(Cl)cc([N+](=O)[O-])c1Cl`: the outcome in assay [1], in assay [2], in [3], in [4], in assay [5] and in [6] was inactive. Besides, the compound was classed as inactive in [7], in [8], in assay [9], in assay [15], in [16] and in assay [10]. For the same compound, the call in assay [11], in assay [18], in assay [19], in assay [12], in assay [13] and in assay [14] was inactive.

On to `O=C(O)CCCC[C@@H]1SC[C@@H]2NC(=O)N[C@@H]21`, for which the outcome in assay [1], in assay [2], in assay [3], in assay [4], in assay [5] and in assay [6] was inactive. Besides, the outcome in assay [7], in assay [8], in assay [9], in [16], in assay [10] and in assay [17] was inactive. Moreover, the call in assay [11], in assay [19], in assay [12], in [13] and in assay [14] was inactive.

As to `N#CCc1ccc(Cl)cc1Cl`, the result in assay [1], in [2], in assay [3], in assay [4], in assay [5] and in assay [6] was inactive. Moreover, the outcome in assay [7], in [9], in assay [10], in assay [17], in assay [11] and in assay [18] was inactive. Also, the compound was called inactive in assay [19], in assay [12] and in assay [13].

In the case of `COc1ccc([C@@H]2CC(=O)c3c(O)cc(O[C@@H]4O[C@H](CO[C@@H]5O[C@@H](C)[C@H](O)[C@@H](O)[C@H]5O)[C@@H](O)[C@H](O)[C@H]4O)cc3O2)cc1OC`, the outcome in assay [1], in assay [2], in assay [3], in assay [5], in [6] and in assay [7] was inactive. The result in assay [9], in assay [15], in assay [10], in assay [17], in assay [11] and in assay [18] was inactive. In addition, the outcome in assay [19], in assay [12], in [13] and in assay [14] was inactive.
